KLF5 inh – KLF5 expression inhibitors, primary screen, DLD-1 cells, luminescence | hit rate 0.23% among 290,000 | inhibition, % at 5 µM | AID 1700, 2009 | DLD-1 KLF5 promoter-luciferase reporter;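 active = inhibition above a per-plate limit of that plate's mean compound inhibition plus 3 SD, cut at about 60% in these data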;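 also: higher means less KLF5 promoter-driven luciferase light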
697 NFkB inh – inhibitors of PMA/ionomycin-induced NF-kB reporter, 697 cells, primary screen, B-cell NF-kB inhibitor project, cell-based, luminescence, uHTS. 697 B-cell NF-kB luciferase reporter, 16 h. inhibition, % at 4 µM. hit rate 0.33% among 330,000; in the data active = inhibition above about 35%
aSyn UTR inh – MLPCN primary screen, SNCA 5' untranslated region; inhibition, % (tested at 7.5 µM); alpha-synuclein 5'UTR reporter, inhibitor activity; AID 1813, 2009; hit rate 0.82% among 300,000; in the data active = inhibition above about 60%;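 also: H4 neuroglioblastoma cells stably carrying SNCA 5'UTR luciferase fusion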
Mdm2-MdmX inh – inhibitors of human Mdm2-MdmX association, primary screen, cell-based, luminescence, split luciferase, SaOS-2, uHTS; inhibition, % at 8 µM; SaOS-2 split-luciferase Mdm2/MdmX complementation; hit rate 3% among 330,000; AID 485346, 2010; Protein Mdm4 (Homo sapiens) + E3 ubiquitin-protein ligase Mdm2 (Homo sapiens), …;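 active = inhibition of at least 50% at 8 µM in the primary screen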
Target sequence (O15151 whole entry, looked up): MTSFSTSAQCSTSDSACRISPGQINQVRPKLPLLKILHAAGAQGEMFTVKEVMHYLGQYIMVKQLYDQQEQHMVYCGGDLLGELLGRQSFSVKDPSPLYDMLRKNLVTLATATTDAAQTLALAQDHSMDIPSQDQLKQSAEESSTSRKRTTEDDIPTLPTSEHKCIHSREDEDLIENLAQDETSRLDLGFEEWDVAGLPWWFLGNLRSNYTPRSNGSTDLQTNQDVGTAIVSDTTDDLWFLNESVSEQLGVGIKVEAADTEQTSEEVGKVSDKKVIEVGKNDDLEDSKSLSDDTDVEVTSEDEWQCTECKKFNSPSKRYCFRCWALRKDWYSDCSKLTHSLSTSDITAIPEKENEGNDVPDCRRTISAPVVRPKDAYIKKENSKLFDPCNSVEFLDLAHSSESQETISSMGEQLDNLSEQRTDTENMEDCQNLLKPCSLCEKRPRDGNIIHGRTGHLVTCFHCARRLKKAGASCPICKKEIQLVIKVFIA
Target sequence (Q00987 whole entry, looked up): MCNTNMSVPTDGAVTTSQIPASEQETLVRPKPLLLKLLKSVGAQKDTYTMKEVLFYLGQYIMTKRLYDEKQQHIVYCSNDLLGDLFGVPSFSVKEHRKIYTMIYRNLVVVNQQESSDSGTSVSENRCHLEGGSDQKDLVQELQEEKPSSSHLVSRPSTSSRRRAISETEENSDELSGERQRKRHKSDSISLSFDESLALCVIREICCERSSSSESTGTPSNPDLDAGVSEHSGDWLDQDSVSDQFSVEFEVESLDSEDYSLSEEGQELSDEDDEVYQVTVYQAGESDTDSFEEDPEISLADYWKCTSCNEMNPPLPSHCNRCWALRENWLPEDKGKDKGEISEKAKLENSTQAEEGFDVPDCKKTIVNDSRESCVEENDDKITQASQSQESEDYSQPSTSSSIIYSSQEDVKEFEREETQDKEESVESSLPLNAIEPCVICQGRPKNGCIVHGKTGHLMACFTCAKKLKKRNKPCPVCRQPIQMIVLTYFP
Gli-Sufu antag – Gli-Sufu pathway antagonists, primary screen, luciferase luminescence, Sufu-KO-LIGHT cells, uHTS | hit rate 0.74% among 340,000 | Sufu-KO-LIGHT fibroblasts, Gli luciferase reporter luminescence | inhibition, % at 5 µM;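 active = inhibition above about 55%, limit read from the data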
Jurkat NFkB inh – inhibitors of induced NF-kB luciferase reporter, primary screen, TCR NF-kB activation inhibitor project, cell-based, luminescence, uHTS | AID 435003, 2010 | inhibition, % at 4 µM | hit rate 0.53% among 330,000 | Jurkat, PMA/ionomycin-induced NF-kB luciferase reporter; in the data active = inhibition above about 50%
Mdm2-MdmX conf – Mdm2-MdmX complex disruptors, retested hits, confirmation, luminescence, single concentration; shares compounds with Mdm2-MdmX inh; Mdm2-MdmX binding, luminescent assay; inhibition, % at 8 µM; hit rate 55% among 10,000; in the data active = inhibition above about 40%
Full FLuc ctr – full-length luciferase signal inhibition, confirmation, counter-screen for Mdm2/MdmX interaction inhibitor project, cell-based, single concentration, SaOS-2 | SaOS-2 full-length luciferase counterscreen, luminescence | shares compounds with Mdm2-MdmX inh | AID 504607, 2011 | hit rate 77% among 6,200 | inhibition, % at 8 µM;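 active = mean inhibition at 8 µM reaching about 37%, which flags the compound as non-specific, limit read from the data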;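 also: p53-null SaOS-2 cells with luciferase driven by a doxycycline-inducible promoter; compound on cells about two nights before reading with doxycycline added after day one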
Each line names hits and unclear results; the compound was inactive in the other large screens (follow-up assays come after a bar, where shown). Rows were chosen to be rich in hits. Some 4.1% of all compounds tested hit in one or more screens of this group.

COc1ccc(C(=O)c2ccc(Cl)c([N+](=O)[O-])c2)cc1	Mdm2-MdmX inh 70 | Mdm2-MdmX conf 70 | Full FLuc ctr 111
COc1ccc(/C(N)=N/OC(=O)N2CCOCC2)cc1	Mdm2-MdmX inh 62 | Mdm2-MdmX conf inactive
O=C1/C(=C/c2cccs2)SC(=S)N1CC(=O)N1CCCCC1CCO (stereo not given)	none
O=C(Nc1cccc(Cl)c1)c1cc(N=Nc2ccc([N+](=O)[O-])cc2Cl)ccc1O	Mdm2-MdmX inh 92.2 | Mdm2-MdmX conf 97.0 | Full FLuc ctr 51.4
COc1ccc2c(c1OC)C(C1c3c(cc4c(c3OC)OCO4)CCN1C)OC2=O (stereo not given)	none
O=C(COC(=O)c1cc(=O)[nH]c2ccccc12)Nc1ccccc1F	none (no result: KLF5 inh, aSyn UTR inh)
CCCCC[C@@H]1C=C(C(=O)O)[C@H](c2cccc(C)c2)N1S(=O)(=O)c1ccc(C)cc1	none (no result: KLF5 inh, aSyn UTR inh)
CCOC(=O)NC1(NC2CCCCC2)Oc2ccccc2O1	none
CCCCOc1ccc(C(=O)N/N=C/c2ccc(OCCN3CCCCC3)c(OC)c2)cc1	Mdm2-MdmX inh 80.6 | Mdm2-MdmX conf inactive
Cc1cc(C)n(-c2nc3ccccc3c(=O)n2OCC#N)n1	Mdm2-MdmX inh 65.9 | Mdm2-MdmX conf 49.0 | Full FLuc ctr 45.7
COC(=O)C1(Cc2ccccc2)NC(c2ccc(F)cc2)C2C(=O)N(C)C(=O)C21 (stereo not given)	none
COc1ccccc1/C=C/C(=O)OCC(=O)Nc1ccc(Cl)cn1	Mdm2-MdmX inh 55 | Mdm2-MdmX conf 51 | Full FLuc ctr 60
CCOC(=S)SCC(=O)Nc1nc(-c2ccc(Br)cc2)cs1	aSyn UTR inh 69.9, Mdm2-MdmX inh 84.4 | Mdm2-MdmX conf 76.2 | Full FLuc ctr 102.2
Cc1cc(=O)oc2cc(Oc3ncccc3[N+](=O)[O-])ccc12	none
COc1ccc(OC)c(S(=O)(=O)Nc2cccc3ccc(O)cc23)c1	none (no result: KLF5 inh)
CN1C=CC(=C2C(=O)c3ccccc3C2=O)C=C1	none (no result: Gli-Sufu antag)
O=C(O)c1c2c(nc3ccccc13)/C(=C/c1ccc(O)cc1)CC2	Mdm2-MdmX inh 62 | Mdm2-MdmX conf 60 | Full FLuc ctr 106
COC(=O)c1c(C)[nH]c(C(=O)CSc2ncnc3sc(-c4ccccc4)cc23)c1C	Mdm2-MdmX inh 67 | Mdm2-MdmX conf inactive
Cc1cc(/C=N/n2c(COc3ccccc3C)nc3ccccc3c2=O)c(O)c([N+](=O)[O-])c1	Mdm2-MdmX inh 56 | Mdm2-MdmX conf 64 | Full FLuc ctr 46
O=C(O)c1cccc(-n2cc(-c3cccc(C(F)(F)F)c3)cn2)c1	none
C#CCN1C=C(C(=O)OCC)C(C)N(Cc2ccccc2I)S1(=O)=O (stereo not given)	Mdm2-MdmX inh 55 (no result: KLF5 inh, aSyn UTR inh, Jurkat NFkB inh) | Mdm2-MdmX conf 49 | Full FLuc ctr 51
c1csc(-c2nc(NCC3CCCO3)c3ccccc3n2)c1 (stereo not given)	none
O=C(CCCC(=O)N/N=C\c1ccccn1)N/N=C\c1ccccn1	none
COc1ccccc1NC(=O)c1cc2c(CO)cnc(C)c2oc1=Nc1ccc(OC)c(OC)c1	Mdm2-MdmX inh 64.8 | Mdm2-MdmX conf inactive
CCC(=O)NC(/C=C/c1ccccc1)c1cc([N+](=O)[O-])c2cccnc2c1O (stereo not given)	Mdm2-MdmX inh 64 (no result: Gli-Sufu antag) | Mdm2-MdmX conf inactive
O=C(Nc1cccc(Cl)c1)c1cccc(Oc2ccc([N+](=O)[O-])cc2Cl)c1	Mdm2-MdmX inh 60.7 | Mdm2-MdmX conf inactive
CCc1ccccc1NC(=O)NC1CCCCCCC1	none (no result: aSyn UTR inh)
COc1ccc(CC(=O)Nc2cccnc2)cc1	none
CCC(Sc1nc(-c2ccccc2)cc(=O)[nH]1)C(=O)O (stereo not given)	none
COc1ccc(/C(N)=N/OC(=O)c2cccc([N+](=O)[O-])c2C)cc1OC	none
C=C[C@H](CC(C)C)N(Cc1ccccc1)S(=O)(=O)N(Cc1ccc(OC)cc1)[C@H](C=C)CC(C)C	Mdm2-MdmX inh 58 (no result: KLF5 inh, aSyn UTR inh) | Mdm2-MdmX conf inactive
CN(CCCS(=O)(=O)[O-])c1ccc(/C=C/c2ccc3ccccc3[n+]2C)cc1	none
Cc1cc(N)c2cc(NC(=O)/C=C/c3ccccc3Cl)ccc2n1	aSyn UTR inh 107, Mdm2-MdmX inh 100 | Mdm2-MdmX conf 100 | Full FLuc ctr 51
COc1ccccc1NC(=O)c1cc2c(CO)cnc(C)c2oc1=Nc1cc(OC)c(OC)c(OC)c1	none
CC(=O)N/C(=N\c1nc(C)cc(C)n1)Nc1ccc2ccccc2c1	Mdm2-MdmX inh 74 | Mdm2-MdmX conf 72 | Full FLuc ctr 62
COC(=O)C1=NN(C(=O)c2cccc(Br)c2)C(O)(c2ccc(Cl)cc2)C1 (stereo not given)	none
COc1ccc(C2CC(c3ccccc3F)=NN2c2ccc(S(N)(=O)=O)cc2)cc1 (stereo not given)	none (no result: KLF5 inh, aSyn UTR inh, Jurkat NFkB inh)
CCOc1cccc(-c2c(C(=O)N/N=C(\C)c3ccncc3)nnn2-c2nonc2N)c1	none
Oc1cc(NCc2ccc(F)cc2)cc2cccnc12	Mdm2-MdmX inh 56 (no result: KLF5 inh, aSyn UTR inh) | Mdm2-MdmX conf inactive
COc1cccc2c1OC1(C)CC2N(C(=O)c2ccco2)C(=S)N1c1ccc(F)cc1 (stereo not given)	Mdm2-MdmX inh 65 | Mdm2-MdmX conf 53 | Full FLuc ctr 70
CN(C)CCCN(C(=O)c1ccc(S(=O)(=O)N(C)C)cc1)c1nc2cc3c(cc2s1)OCO3	none
CC(C)(CN1CCNCC1)NS(=O)(=O)c1ccc(Cl)cc1	Mdm2-MdmX inh 61 (no result: KLF5 inh, aSyn UTR inh) | Mdm2-MdmX conf inactive
CCOc1ccc(S(=O)(=O)N(CC)CC(=O)N2CCOCC2)cc1C	none
CCOc1cc(-c2cc(-c3ccc(N)cc3)nc(N)c2C#N)ccc1O	Mdm2-MdmX inh 51.1 | Mdm2-MdmX conf inactive | Full FLuc ctr 123.8
O=C(O)c1cccc(-n2nc(-c3ccc(Cl)c([N+](=O)[O-])c3)c3ccccc3c2=O)c1	none
N#Cc1c(-c2ccccc2)cc2nc3ccccc3n2c1N	none
CCCCN1CCNC[C@H]1Cc1ccc(O)cc1	none (no result: KLF5 inh)
O=Cc1cccc(Oc2ccc([N+](=O)[O-])cc2[N+](=O)[O-])c1	Mdm2-MdmX inh 64 | Mdm2-MdmX conf inactive
NC(=O)C1CCN(C(=O)c2cc(-c3ccc(Cl)cc3)nc3ccccc23)CC1	none (no result: KLF5 inh, aSyn UTR inh)
CCCS(=O)(=O)N1CCCC(C(=O)Nc2ccc3c(c2)CCC3)C1 (stereo not given)	none
CCN(CC)CCNC(=O)c1ccc(NC(=O)c2cn(-c3ccccc3)nc2-c2cccs2)cc1	Mdm2-MdmX inh 98 | Mdm2-MdmX conf 64 | Full FLuc ctr 53
